Results reported in the supplement of paper PMC8866396.
± gives the standard deviation of the averaged measurements.

Experiments:
[1] = test system: IL-6-GFP PC-9GR; assay: cell viability (CCK-8 OD) relative to DMSO control (fraction of control); higher = more viable cells; conditions: compound concentration: 10 uM; treatment time: 48 h
Method in brief: (§1)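 In 96-well plates, 3000 cells/well of PC-9 or PC-9GR lung cancer cells with lentiviral IL-6-GFP overexpression received each compound of a purchased 510-compound library at a final 10 μM for 48 h. Viability, measured by CCK-8 absorbance, is each well's optical density relative to the vehicle control well. Data come from two independent replicates.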

[2] = test system: IL-6-GFP PC-9; assay: as above; conditions: compound concentration: 10 uM; treatment time: 48 h
Method in brief: as §1

SMILES	cell viability [1]	cell viability [2]
CCC(=O)OC1(C(=O)CCl)C(C)CC2C3CC(F)C4=CC(=O)C=CC4(C)C3(F)C(O)CC21C (stereo not drawn) [Halobetasol Propionate]	0.859 ± 0.011	1.05 ± 0.29
Cc1ccc(C2OC(CO)C(O)C(O)C2O)cc1Cc1ccc(-c2ccc(F)cc2)s1.Cc1ccc(C2OC(CO)C(O)C(O)C2O)cc1Cc1ccc(-c2ccc(F)cc2)s1.O (stereo not drawn) [Canagliflozin hemihydrate]	1.12 ± 0.2	0.932 ± 0.22
COc1cccc2c1C(=O)c1c(O)c3c(c(O)c1C2=O)CC(O)(C(=O)CO)CC3OC1CC(N)C(O)C(C)O1.Cl (stereo not drawn) [Doxorubicin (Adriamycin) HCl]	0.159 ± 0.12	0.136 ± 0.03
CC(NCc1ccc(OCc2cccc(F)c2)cc1)C(N)=O.CS(=O)(=O)O (stereo not drawn) [Safinamide Mesylate]	1.27 ± 0.017	0.749 ± 0.14
COc1c(OC2OC(CO)C(O)C(O)C2O)cc2c(c1OC)-c1ccc(SC)c(=O)cc1C(NC(C)=O)CC2 (stereo not drawn) [Thiocolchicoside]	1.18 ± 0.26	1.2 ± 0.12
CN(N=O)C(=O)NC1C(O)OC(CO)C(O)C1O (stereo not drawn) [Streptozotocin (STZ)]	1.23 ± 0.087	0.636 ± 0.052
Cc1c(Cl)cccc1Nc1ncccc1C(=O)O [Clonixin]	0.814 ± 0.24	1.08 ± 0.027
CCOC(=O)N1CCC(=C2c3ccc(Cl)cc3CCc3cccnc32)CC1 [Loratadine]	1.12 ± 0.032	0.934 ± 0.18
CCC(C)C(=O)OC1CC(C)C=C2C=CC(C)C(CCC3CC(O)CC(=O)O3)C21 (stereo not drawn) [Lovastatin]	1.23 ± 0.028	0.619 ± 0.019
